PubChem BioAssay AID488899 (Broad Institute, 2010)
The campaign covered roughly 330,000 compounds. About 2,800 (0.85%) were called active. The sample holds actives, similar compounds and a random draw of the others, so the mix is not that of the screen. A number with no mark means an inactive call.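 The calls were made as follows: active = mean inhibition across replicates of 60% or more, whatever share of single replicates reaches that level; inconclusive = some that reach 60%, reason not given; inactive = mean inhibition across replicates below 60%.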

Test: inhibitors of MITF-dependent TRPM1 promoter reporter, primary screen, cell-based, SK-MEL-5, single point, luciferase (AID 488899)
Conditions: SK-MEL-5 TRPM1 promoter luciferase, 24 h; at 12.5 µM; stronger effect = higher value

Row | Compound | inhibition
1 | Cc1c(NC(=O)Nc2ccccc2Cl)sc(=S)n1C | -9.97%
2 | NS(=O)(=O)c1ccc(CNC(=O)c2ccc(Cl)cc2[N+](=O)[O-])cc1 | 10.6%
3 | COc1ccc(S(=O)(=O)N2CCOCC2)cc1NC(=O)c1ccc(OCC(C)C)c(OC)c1 | -3.59%
4 | COc1ccc2c(c1OC)C(=O)OC2Nc1nc(-c2ccccc2)cs1 (stereo not given) | 68.6% (active)
5 | CC(=O)/C(=N\Nc1ccc(Cl)cc1Cl)Sc1cccc2cccnc12 | 65.6% (active)
6 | CC1=Nn2c(nnc2-c2ccccc2)SC1 | -0.377%
7 | COc1cc(C(=O)N2CCN(C3CCC(C)CC3)CC2)cc(OC)c1OC (stereo not given) | -0.962%
8 | Cc1ccc(C)c(S(=O)(=O)N(C)c2ccc(OC(=O)C3CCN(C(=O)c4ccc(F)cc4)CC3)cc2)c1 | -0.817%
9 | CCOCCCn1c(NN)nc2ccccc2c1=O | 10.3%
10 | Cc1nnc(NC(=O)c2ccc3nccnc3c2)s1 | -45.1%
11 | COc1ccc([N+](=O)[O-])cc1N(CC(O)Cn1nnc2ccccc21)S(=O)(=O)c1ccc(C)cc1 (stereo not given) | -0.297%
12 | Cc1cc(=O)[nH]c2nnnn12 | -4.79%
13 | CCOc1cc(/C=C(/C#N)c2ccc(Cl)cc2)cc(Cl)c1OCC(=O)O | 98.2% (active)
14 | N/C(=N\OC(=O)Nc1ccccc1)c1ccno1 | -14%
15 | COc1ccc(C2NC(=O)C(=O)/C2=C(\O)c2ccc(Cl)cc2)cc1OC (stereo not given) | -6.72%
16 | CC(C)(c1ccccc1)c1ccc(OCCN)cc1 | -6.11%
17 | CC(C)c1nc2oc3c(N4CCN(C)CC4)ncnc3c2c2c1CCC2 | 5.53%
18 | CCOC(=O)c1ccc(NC(=O)c2c(N)n(C)c(=O)[nH]c2=O)cc1 | -48.3%
19 | CCOC(=O)N1CCN(C(=O)c2ccc3c(=O)n(CCc4ccc(OC)c(OC)c4)c(=O)[nH]c3c2)CC1 | 2.29%
20 | CCOc1ccc(-n2c(O)c(/C=N/Nc3nc(C)cc(C)n3)c3ccccc3c2=O)cc1 | 67.6% (active)
21 | COc1cccc2sc(N(CCCN(C)C)C(=O)CCS(=O)(=O)c3ccccc3)nc12 | 31.1%
22 | COc1cccc(CC(=NO)c2cccc(OC)c2)c1 | -0.084%
23 | COc1ccccc1-n1nnnc1SCC(=O)NC(=O)Cc1ccccc1 | 2.76%
24 | C=CCOc1ccc(/C=C2\SC(=S)N(CCC(=O)O)C2=O)cc1 | 78.2% (active)

Row | Compound | inhibition
25 | Cc1cccc(-c2nc3ccc(C(=O)NCCN4CCN(C)CC4)cc3nc2-c2cccc(C)c2)c1 | 69.1% (active)
26 | Cc1cc(C)c2nc3nc(C)cc(C)c3c(N)c2c1 | 69% (active)
27 | Cc1ccc(CNS(=O)(=O)CCNC(=O)c2ccccc2)cc1 | -8.66%
28 | Cc1ccc(C(=O)Nc2ccc(NC(=O)c3cccs3)cc2)c(C)c1 | -4.59%
29 | CCn1c(CC(=O)Nc2ccc(C)cc2)nnc1SCC(=O)Nc1nc(C)cs1 | 6.57%
30 | Cc1cccc(N(C(=O)Cn2nnc(-c3ccc(C)o3)n2)C(C(=O)NC2CCCC2)c2ccncc2)c1 (stereo not given) | 3.32%
31 | CN(C)S(=O)(=O)Oc1ccccc1C(=O)Nc1ccccc1Cl | -7.26%
32 | COc1cc2c(cc1OC)CN(CC(=O)Nc1ccc(F)cc1)CC2 | 4.57%
33 | CCOC(=O)C(CO)NC(=O)C1(NC(C)=O)CCCC1 (stereo not given) | -14.8%
34 | Cc1ccc(CN2CC(C(=O)N3CCN(S(=O)(=O)c4ccccc4)CC3)CC2=O)cc1 (stereo not given) | -1.06%
35 | O=c1ccn([C@@H]2O[C@H](CNS(=O)(=O)c3cc4ccccc4s3)[C@@H](O)[C@H]2O)c(=O)[nH]1 | -0.592%
36 | COc1cc(CC(=O)Nc2nc(-c3ccc(F)c(F)c3)cs2)cc(OC)c1OC | 0.159%
37 | C/C(CC(=O)NCc1ccc(Cl)cc1)=N\NC(=O)COc1ccc(C)cc1Br | 40.1%
38 | CCCCOc1ccc(C(=O)N/C(=C/C=C/c2ccccc2)C(=O)N2CCOCC2)cc1 | 0.224%
39 | COc1ccc(CCNc2cc(N3CCN(C(=O)c4ccccc4OC)CC3)ccc2[N+](=O)[O-])cc1OC | 77.2% (active)
40 | CS(=O)(=O)c1ccc2nnn(OCC(=O)Nc3cccc(C#N)c3)c2c1 | 10.8%
41 | CC1CN(C(=O)CCC(=O)NCc2cccnc2)c2ccccc2O1 (stereo not given) | -4.62%
42 | O=C(NN=Cc1ccccc1)c1ccccc1 | -52.5%
43 | O=C(Nc1ccccc1)C1CCN(C(=O)c2ccc(Br)cc2)CC1 | -9.91%
44 | COc1cc2ccccc2cc1C(=O)N(CCN(C)C)c1nc2c(F)cccc2s1 | 2.41%
45 | O=C(CCl)Nc1ccc(Sc2ccc(NC(=O)CCl)cc2)cc1 | 88.6% (active)
46 | COc1ccc(C(=O)Nc2cccc(NC(=O)c3ccc(OC)cc3OC)n2)c(OC)c1 | -13.3%
47 | Cc1ccc(/C=N/NC(=O)C2=NNC(c3ccccc3)(c3ccccc3)C2)c(O)c1 | 76.5% (active)
48 | COc1cc(OC)cc(C(=O)N[C@H](C(=O)Nc2nc3ccccc3[nH]2)C(C)C)c1 | 71% (active)

Row | Compound | inhibition
49 | COCCN(Cc1cc2cc3c(cc2nc1Cl)OCO3)C(=O)c1cccc(C)c1 | 10%
50 | CCN(CC)S(=O)(=O)c1ccc(N2CCOCC2)c(NC(=O)c2ccc(=O)n(C)n2)c1 | 2.54%
51 | O=C(/C=C/Sc1ncn[nH]1)c1ccc(Cl)cc1 | 90.5% (active)
52 | COc1ccc(/C=C2\SC(=S)N(CCCC(=O)NC3CCCC3)C2=O)cc1OC | 37.5%
53 | C/C(=N\OCC(=O)O)c1ccc(Cl)cc1 | -2.61%
54 | COc1cc(O)c2c(=O)c3c(O)c(O)ccc3oc2c1OC | -1.36%
55 | Cc1nn(Cc2ccc(Cl)cc2)c(Cl)c1/C=N/NC(=O)c1cccnc1 | 18.6%
56 | COC(=O)Cn1nc(-c2ccccc2)c2cc(Cl)ccc21 | -4.99%
57 | CCN(C(=O)COC(=O)c1c(NC(C)=O)sc(C)c1C)C1CCS(=O)(=O)C1 (stereo not given) | 11%
58 | Cc1ccc2nc(Nc3ccccc3O)nc(-c3ccccc3)c2c1 | -6.93%
59 | C#CCOCCOCCOCCNc1nc(N2CCN(C(=O)CCCCCCCCCCNC(=O)[C@H](CCCCN)n3cc(C)nn3)CC2)nc(N2CCN(C(=O)CCCCCCCCCCNC(=O)[C@H](CO)n3cc(CCCSC)nn3)CC2)n1 | 47.5%
60 | CC(C)Nc1nnc(SC(C)C(=O)N(C)C2CCCCC2)s1 (stereo not given) | 3.93%
61 | CCN1CCC(O)(/C=C/c2ccc(C)cc2)C(C(=O)/C=C/c2ccc(C)cc2)C1 (stereo not given) | 77.1% (active)
62 | Cc1ccc(CN(Cc2cccnc2)C(=S)Nc2cc(Cl)ccc2C)cc1 | 1.58%
63 | CC(=O)Nc1ccc(Nc2cc(C)nc(Nc3ccc(NC(C)=O)cc3)n2)cc1 | -5.88%
64 | CCOc1cc(N2CCOCC2)c(OCC)cc1NC(=O)c1ccc(C)s1 | 4.27%
65 | CC(C)(C)OC(=O)C[C@H]1C/C=C\C[C@@H](CC(=O)N[C@H](CO)Cc2ccccc2)C(=O)NC[C@@H](c2ccccc2)OC1=O | 4.03%
66 | CC(C)(C)NC(=O)COc1ccc(CNc2ccc3[nH]c(=O)[nH]c3c2)cc1 | 0.891%
67 | Nc1ccccc1SC(C[N+](=O)[O-])c1ccccc1 (stereo not given) | 75.5% (active)
68 | O=C(NNC(=O)c1ccc2ccccc2c1)c1ccc(Cl)cc1 | 10.1%
69 | O=C(Nc1ccc(Br)cn1)C1CCN(S(=O)(=O)c2cccs2)CC1 | 20.1%
70 | O=C(NNC(=S)NCCCN1CCOCC1)c1ccncc1 | -1.68%
71 | CCN(CC)S(=O)(=O)c1ccc(NC(=O)c2cccnc2Cl)c(NC(=O)c2cccnc2Cl)c1 | 74.2% (active)
72 | CC(=O)c1ccc(S(=O)(=O)N2CCC3(CC2)OCCO3)cc1 | 8.67%

Row | Compound | inhibition
73 | C=CC1=C(C(=O)O)N2C(=O)[C@@H](NC(=O)/C(=N\OCC(=O)O)c3csc(N)n3)[C@H]2SC1 | -2.96%
74 | CC(=O)Nc1ccc(NC(=O)C(C)n2c3ccccc3c3nc(=O)cc(C)n32)cc1 (stereo not given) | 11.5%
75 | COc1ccccc1NC(=O)CCCc1c[nH]c2ccccc12 | -1.28%
76 | COc1ccc(-n2nc3c(N4CCC(C(=O)NCc5ccccc5)CC4)nnc(C)c3c2C)cc1 | 40.6%
77 | COc1ccc(C(=O)/C=C/Nc2ccccn2)cc1 | 67.5% (active)
78 | Cc1ccc(S(=O)(=O)N(Cc2cccc([N+](=O)[O-])c2)C(=O)N2CCN(C)CC2)cc1 | 4.92%
79 | COc1ccc(/C=C/C2=CC(C)(C)NC(=S)N2)c(OC)c1 | 10.5%
80 | CCN1C(=O)N[C@@H](c2ccccc2)C(C(=O)OC)=C1C | -9.9%
81 | O=C(CN1C(=O)c2ccccc2S1(=O)=O)N1CCc2ccccc21 | 74.1% (active)
82 | CC(=NNC(=O)c1ccncc1)c1ccc(Cl)c(Cl)c1 | -7.3%
83 | Cc1ccc(S(=O)(=O)C2C(=O)NC3(C)CC2c2ccccc2O3)cc1 (stereo not given) | 4.13%
84 | COC(C[C@H](O)CC(=O)COCc1ccccc1)OC | -3.12%
85 | CN(C)CCNC(=O)c1ccc(Cl)c2cc3ccccc3nc12 | 74.8% (active)
86 | COC(=O)C1CCN(CC(N)=O)CC1 | -7.19%
87 | CCOc1ccc(NC(=O)CCC(=O)N/N=C/c2ccc([N+](=O)[O-])s2)cc1 | 62.8% (active)
88 | O=C(CN1CCN(c2ncccn2)CC1)Nc1ccccc1C(F)(F)F | 18.5%
89 | COc1ccc(CCN2C(=O)CC(N3CCC(C(N)=O)CC3)C2=O)cc1OC (stereo not given) | 18.7%
90 | CCCN(CCC)S(=O)(=O)c1cc2c(cc1Br)CCN2C(=O)CC | 0.177%
91 | CCN(CC)S(=O)(=O)c1ccc(NC(=O)c2cnc(C)cn2)cc1 | 10.2%
92 | CCc1ccc(OCC2c3cc(OC)c(OC)cc3CCN2C(C)=O)cc1 (stereo not given) | -0.63%
93 | CC(C)(CCl)C(=O)Nc1ccc(Sc2ccc(F)cc2)cc1 | -9.91%
94 | CC1(C)C2CCC1(C)C(OC(=O)c1ccc(O)cc1)C2 (stereo not given) | -0.433%
95 | CCN(CC)c1ccc(/C=N/NC(=O)c2cnccn2)c(O)c1 | 25.3%
